For one molecule, residual activity results are on record in ChEMBL document CHEMBL2218924, “A broad activity screen in support of a chemogenomic map for kinase signalling research and drug discovery” (Biochem J, 2013).

In experiment [1] the target is Tyrosine-protein kinase SYK (Homo sapiens) (UniProt P43405). Conditions: at 10 µM.
In experiment [2] the target is T1, Mitogen-activated protein kinase kinase kinase 7 (Homo sapiens) (UniProt O43318).
T1 sequence (whole entry): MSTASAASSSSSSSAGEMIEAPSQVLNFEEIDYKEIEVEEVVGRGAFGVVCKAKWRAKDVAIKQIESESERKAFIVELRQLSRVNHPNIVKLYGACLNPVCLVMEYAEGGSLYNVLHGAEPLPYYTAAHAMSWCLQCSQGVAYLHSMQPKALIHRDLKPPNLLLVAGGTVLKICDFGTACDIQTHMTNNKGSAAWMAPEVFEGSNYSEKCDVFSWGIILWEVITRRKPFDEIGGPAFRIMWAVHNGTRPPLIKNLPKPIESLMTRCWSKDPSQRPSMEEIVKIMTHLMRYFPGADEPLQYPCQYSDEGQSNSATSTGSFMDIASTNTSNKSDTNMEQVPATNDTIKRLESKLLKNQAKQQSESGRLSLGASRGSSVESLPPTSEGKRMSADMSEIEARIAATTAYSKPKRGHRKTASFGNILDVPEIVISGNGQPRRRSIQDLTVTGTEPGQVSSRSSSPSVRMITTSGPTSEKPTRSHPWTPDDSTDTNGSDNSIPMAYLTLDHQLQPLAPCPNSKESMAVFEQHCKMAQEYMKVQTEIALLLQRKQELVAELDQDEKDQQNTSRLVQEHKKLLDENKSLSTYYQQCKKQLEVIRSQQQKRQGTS
As to conditions: at 1 µM.

Experiment [3] deals with T1, Mitogen-activated protein kinase kinase kinase 7 (Homo sapiens). Conditions: at 10 µM.
The target of experiment [4] is T2, Serine/threonine-protein kinase TAO1 (Homo sapiens) (UniProt Q7L7X3).
T2 sequence (whole entry): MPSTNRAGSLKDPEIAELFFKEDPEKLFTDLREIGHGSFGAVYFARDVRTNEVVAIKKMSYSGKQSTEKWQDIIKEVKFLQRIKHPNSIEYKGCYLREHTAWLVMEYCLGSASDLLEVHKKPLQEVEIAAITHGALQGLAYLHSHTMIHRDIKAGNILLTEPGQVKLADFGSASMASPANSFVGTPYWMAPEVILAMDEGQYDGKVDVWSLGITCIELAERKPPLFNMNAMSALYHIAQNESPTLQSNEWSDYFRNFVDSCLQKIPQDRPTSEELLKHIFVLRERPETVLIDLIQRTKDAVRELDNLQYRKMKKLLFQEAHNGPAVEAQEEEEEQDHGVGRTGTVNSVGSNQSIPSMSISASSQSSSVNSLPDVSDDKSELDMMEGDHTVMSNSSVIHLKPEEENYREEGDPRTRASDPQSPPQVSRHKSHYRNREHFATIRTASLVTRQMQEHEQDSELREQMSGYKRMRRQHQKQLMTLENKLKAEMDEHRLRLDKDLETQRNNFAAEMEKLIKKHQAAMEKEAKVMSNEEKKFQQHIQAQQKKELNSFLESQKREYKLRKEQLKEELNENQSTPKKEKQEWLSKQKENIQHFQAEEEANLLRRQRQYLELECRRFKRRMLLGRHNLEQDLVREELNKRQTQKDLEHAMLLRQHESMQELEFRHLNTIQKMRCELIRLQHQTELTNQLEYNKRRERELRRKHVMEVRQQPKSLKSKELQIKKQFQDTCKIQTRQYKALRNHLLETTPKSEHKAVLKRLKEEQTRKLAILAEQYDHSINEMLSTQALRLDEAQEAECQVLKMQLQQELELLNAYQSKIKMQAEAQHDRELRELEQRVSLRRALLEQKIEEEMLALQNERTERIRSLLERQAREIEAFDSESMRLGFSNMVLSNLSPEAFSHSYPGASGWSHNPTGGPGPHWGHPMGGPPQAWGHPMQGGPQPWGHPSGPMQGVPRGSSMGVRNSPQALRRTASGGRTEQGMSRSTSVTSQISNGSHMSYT
Conditions: at 1 µM.

Experiment [5] concerns the target T2, Serine/threonine-protein kinase TAO1 (Homo sapiens). As to conditions: at 10 µM.
Experiment [6] deals with T3, Serine/threonine-protein kinase TAO2 (Homo sapiens) (UniProt Q9UL54).
T3 sequence (whole entry): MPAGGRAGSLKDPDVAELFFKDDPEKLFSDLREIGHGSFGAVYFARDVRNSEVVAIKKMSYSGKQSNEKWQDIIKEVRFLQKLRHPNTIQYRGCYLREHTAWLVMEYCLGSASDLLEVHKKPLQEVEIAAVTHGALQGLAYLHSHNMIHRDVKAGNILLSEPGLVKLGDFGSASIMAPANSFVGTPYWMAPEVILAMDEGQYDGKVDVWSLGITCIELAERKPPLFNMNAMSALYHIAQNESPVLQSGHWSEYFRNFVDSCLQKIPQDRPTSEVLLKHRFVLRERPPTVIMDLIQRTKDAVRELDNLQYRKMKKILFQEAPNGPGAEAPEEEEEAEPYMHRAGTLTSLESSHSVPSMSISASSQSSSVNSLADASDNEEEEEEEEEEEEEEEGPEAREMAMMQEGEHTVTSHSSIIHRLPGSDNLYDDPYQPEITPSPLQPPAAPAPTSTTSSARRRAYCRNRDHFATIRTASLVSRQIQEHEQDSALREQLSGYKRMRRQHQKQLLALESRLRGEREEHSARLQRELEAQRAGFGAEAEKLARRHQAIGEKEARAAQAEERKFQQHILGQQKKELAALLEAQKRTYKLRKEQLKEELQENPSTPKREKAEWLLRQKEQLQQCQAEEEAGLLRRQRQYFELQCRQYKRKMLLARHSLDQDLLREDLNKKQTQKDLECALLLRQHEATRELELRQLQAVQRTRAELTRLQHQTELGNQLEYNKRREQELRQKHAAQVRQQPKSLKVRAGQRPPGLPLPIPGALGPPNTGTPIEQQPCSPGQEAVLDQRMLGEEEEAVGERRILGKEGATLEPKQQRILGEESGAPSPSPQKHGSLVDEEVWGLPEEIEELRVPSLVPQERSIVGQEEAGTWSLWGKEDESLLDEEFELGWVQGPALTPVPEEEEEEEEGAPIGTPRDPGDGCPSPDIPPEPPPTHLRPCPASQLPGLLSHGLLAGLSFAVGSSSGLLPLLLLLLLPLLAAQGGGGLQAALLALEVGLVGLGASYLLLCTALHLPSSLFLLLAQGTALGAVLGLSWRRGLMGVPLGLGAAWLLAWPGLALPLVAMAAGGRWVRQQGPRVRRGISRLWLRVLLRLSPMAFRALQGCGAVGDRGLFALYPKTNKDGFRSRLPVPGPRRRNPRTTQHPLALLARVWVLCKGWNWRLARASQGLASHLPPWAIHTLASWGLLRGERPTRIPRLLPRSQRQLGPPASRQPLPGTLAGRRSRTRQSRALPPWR
As to conditions: at 1 µM.

Experiment [7] addresses T3, Serine/threonine-protein kinase TAO2 (Homo sapiens). Conditions: at 10 µM.
In experiment [8] the target is T4, Serine/threonine-protein kinase TAO3 (Homo sapiens) (UniProt Q9H2K8).
T4 sequence (whole entry): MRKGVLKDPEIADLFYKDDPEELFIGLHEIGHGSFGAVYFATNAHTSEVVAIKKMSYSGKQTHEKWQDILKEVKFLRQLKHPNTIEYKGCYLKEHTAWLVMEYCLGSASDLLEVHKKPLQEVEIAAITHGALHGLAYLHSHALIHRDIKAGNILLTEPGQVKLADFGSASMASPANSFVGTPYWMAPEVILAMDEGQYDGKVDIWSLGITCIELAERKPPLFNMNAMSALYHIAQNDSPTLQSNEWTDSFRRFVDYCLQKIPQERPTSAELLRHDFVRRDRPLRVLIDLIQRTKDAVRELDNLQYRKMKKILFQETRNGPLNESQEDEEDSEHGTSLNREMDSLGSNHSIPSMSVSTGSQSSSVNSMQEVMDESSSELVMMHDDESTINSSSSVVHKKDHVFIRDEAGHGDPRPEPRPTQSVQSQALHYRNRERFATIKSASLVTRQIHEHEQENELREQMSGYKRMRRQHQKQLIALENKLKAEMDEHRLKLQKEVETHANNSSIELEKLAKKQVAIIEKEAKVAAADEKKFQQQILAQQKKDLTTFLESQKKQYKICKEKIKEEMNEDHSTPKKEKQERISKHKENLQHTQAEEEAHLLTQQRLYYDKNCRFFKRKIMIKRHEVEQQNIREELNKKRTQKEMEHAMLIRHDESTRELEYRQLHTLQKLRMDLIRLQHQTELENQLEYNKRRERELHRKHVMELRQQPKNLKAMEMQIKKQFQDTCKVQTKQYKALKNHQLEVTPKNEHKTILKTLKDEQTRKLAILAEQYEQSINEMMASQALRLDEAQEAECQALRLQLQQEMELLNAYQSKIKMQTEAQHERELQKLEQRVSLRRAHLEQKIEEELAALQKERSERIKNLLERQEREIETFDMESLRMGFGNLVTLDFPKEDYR
Conditions: at 1 µM.

In experiment [9] the target is T4, Serine/threonine-protein kinase TAO3 (Homo sapiens). As to conditions: at 10 µM.
The target in experiment [10] is T5, Serine/threonine-protein kinase TBK1 (Homo sapiens) (UniProt Q9UHD2).
T5 sequence (whole entry): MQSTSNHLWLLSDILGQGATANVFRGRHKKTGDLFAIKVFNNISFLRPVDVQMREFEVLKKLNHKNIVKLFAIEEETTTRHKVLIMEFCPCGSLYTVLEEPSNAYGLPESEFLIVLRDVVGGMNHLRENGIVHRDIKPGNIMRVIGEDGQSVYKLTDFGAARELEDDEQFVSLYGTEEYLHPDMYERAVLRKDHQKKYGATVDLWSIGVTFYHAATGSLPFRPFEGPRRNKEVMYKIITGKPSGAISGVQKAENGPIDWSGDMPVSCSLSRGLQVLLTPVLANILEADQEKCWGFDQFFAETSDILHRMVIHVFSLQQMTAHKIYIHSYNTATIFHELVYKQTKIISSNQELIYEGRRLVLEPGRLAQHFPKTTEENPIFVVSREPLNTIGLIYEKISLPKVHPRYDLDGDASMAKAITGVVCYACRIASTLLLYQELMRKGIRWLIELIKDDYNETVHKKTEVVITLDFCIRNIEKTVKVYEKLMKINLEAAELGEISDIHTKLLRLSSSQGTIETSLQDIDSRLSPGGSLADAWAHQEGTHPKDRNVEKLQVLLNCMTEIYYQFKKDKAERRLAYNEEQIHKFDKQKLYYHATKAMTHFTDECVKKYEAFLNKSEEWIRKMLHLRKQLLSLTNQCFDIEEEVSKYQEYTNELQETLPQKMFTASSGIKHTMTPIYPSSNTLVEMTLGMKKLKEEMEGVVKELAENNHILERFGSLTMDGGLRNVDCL
Conditions: at 1 µM.

In experiment [11] the target is T5, Serine/threonine-protein kinase TBK1 (Homo sapiens). Conditions: at 10 µM.
In experiment [12] the target is T6, TGF-beta receptor type-1 (Homo sapiens) (UniProt P36897).
T6 sequence (whole entry): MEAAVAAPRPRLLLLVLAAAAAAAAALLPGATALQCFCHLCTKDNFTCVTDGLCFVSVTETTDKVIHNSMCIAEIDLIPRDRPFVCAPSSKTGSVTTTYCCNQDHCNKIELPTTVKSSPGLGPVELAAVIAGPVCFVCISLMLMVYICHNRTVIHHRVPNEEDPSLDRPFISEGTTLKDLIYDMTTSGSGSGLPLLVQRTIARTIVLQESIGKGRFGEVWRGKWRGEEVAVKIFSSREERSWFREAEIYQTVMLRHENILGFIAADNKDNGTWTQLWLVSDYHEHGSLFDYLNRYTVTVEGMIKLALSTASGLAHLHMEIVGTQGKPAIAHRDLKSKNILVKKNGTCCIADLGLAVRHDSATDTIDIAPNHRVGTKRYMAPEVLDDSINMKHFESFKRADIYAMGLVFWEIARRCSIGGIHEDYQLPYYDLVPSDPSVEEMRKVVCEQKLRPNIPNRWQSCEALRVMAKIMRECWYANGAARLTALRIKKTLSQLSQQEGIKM
As to conditions: at 1 µM.

Experiment [13] concerns the target T6, TGF-beta receptor type-1 (Homo sapiens). Conditions: at 10 µM.
For experiment [14], the target named is T7, Inhibitor of nuclear factor kappa-B kinase subunit beta (Homo sapiens) (UniProt O14920).
T7 sequence (whole entry): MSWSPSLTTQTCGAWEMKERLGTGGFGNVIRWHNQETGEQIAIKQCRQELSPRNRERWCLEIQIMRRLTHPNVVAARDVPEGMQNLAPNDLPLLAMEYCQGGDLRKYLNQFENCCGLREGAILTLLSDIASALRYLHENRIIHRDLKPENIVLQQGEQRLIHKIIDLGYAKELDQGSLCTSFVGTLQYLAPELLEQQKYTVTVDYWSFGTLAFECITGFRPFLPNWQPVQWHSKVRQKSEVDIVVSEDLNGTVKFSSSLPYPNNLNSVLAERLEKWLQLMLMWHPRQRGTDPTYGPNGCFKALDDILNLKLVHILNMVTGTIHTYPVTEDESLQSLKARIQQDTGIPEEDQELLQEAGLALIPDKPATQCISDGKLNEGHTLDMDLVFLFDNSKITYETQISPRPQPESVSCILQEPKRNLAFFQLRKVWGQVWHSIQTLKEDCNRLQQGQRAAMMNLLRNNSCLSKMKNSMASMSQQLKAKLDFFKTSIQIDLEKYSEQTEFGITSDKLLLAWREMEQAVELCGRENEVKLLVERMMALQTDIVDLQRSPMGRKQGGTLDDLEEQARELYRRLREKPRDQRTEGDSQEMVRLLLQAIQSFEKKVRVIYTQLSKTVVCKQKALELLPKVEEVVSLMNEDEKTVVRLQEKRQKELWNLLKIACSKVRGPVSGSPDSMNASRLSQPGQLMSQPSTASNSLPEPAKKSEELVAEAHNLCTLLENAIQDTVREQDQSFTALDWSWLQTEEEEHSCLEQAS
Conditions: at 1 µM.

Experiment [15] deals with T7, Inhibitor of nuclear factor kappa-B kinase subunit beta (Homo sapiens). As to conditions: at 10 µM.

Turning to `CC(=O)c1ccc(N2CCOCC2)cc1O`, the residual activity was determined as 101% in experiment [1]; 93% in [2]; 90% in experiment [3]; 103% in experiment [4]; 95% in experiment [5]; 92% in [6]. For the same molecule, the residual activity was found to be 94% in experiment [7]; 101% in [8]; 91% in experiment [9]; 74% in [10]; 70% in experiment [11]; 83% in experiment [12]. The residual activity in experiment [13] was 90%; in experiment [14] it was 104%; in experiment [15], 102%.
